# Test results: PubChem BioAssay (NCATS)
# Records with an inconclusive call do not appear. Entries that show only a call come without a potency. Activity calls are given as the source filed them. Unless noted, calls follow the shape of the full dose curve.
# What was measured:
# [1] = Primary qHTS for inhibitors of SARS-S pseudo-typed particle cell entry (AID 1479145); settings: outcome: dose series up to 57.1 µM unless noted; also: nearly all actives have a fitted effect of over 45% in size; also: potency is read from the fitted curve at half-maximal effect
# [2] = Primary qHTS for Huh7 cytotoxicity: counterscreen for inhibitors of MERS-S pseudotyped particle cell entry (AID 1479147); settings: outcome: dose series up to 57.1 µM unless noted
# [3] = Primary qHTS for Vero E6 cytotoxicity: counterscreen for inhibitors of SARS-S pseudo-typed particle cell entry (AID 1479150); settings: outcome: dose series up to 57.1 µM unless noted
# [4] = target: Nuclear receptor subfamily 1 group I member 3 (Homo sapiens) (UniProt Q14994); assay: Primary qHTS for antagonist of constitutive androstane receptor (CAR) against the NCATS DSHEA and TCM libraries (AID 1794836; active = well fitted curve in the direction sought with a large enough effect; an effect the other way counts as inactive or inconclusive;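 also: HepG2 cells stably expressing hCAR with CYP2B6 luciferase reporter stimulated by CITCO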)
# How it was run: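 Antagonist mode: CAR reporter luminescence (ONE-Glo) in HepG2-CYP2B6-hCAR cells stimulated with 48 uM CITCO (final) over 24 h at 37 C, compounds titrated; viability read first by CellTiter-Fluor fluorescence.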
# [5] = KB-8-5-11 P-gp reporter qHTS against the NCATS DSHEA and TCM libraries (AID 1919977; active = well fitted curve in the direction sought with a large enough effect; an effect the other way counts as inactive or inconclusive)
# How it was run: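 CellTiter-Glo luminescence measured viability after ~72 h exposure (37C, 5% CO2) of KB-8-5-11 cervical adenocarcinoma cells overexpressing P-gp. Colchicine was omitted during assay. Substances were tested as titrations.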
# [6] = Cytotoxicity counterscreen for inhibitors of SARS-CoV-2 cell entry (AID 1645845); settings: outcome: dose series up to 57.1 µM unless noted; also: nearly all actives have a fitted effect of over 50% in size
# How it was run: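 ATP-content luminescence (ATPLite 1step, 15 min RT) read after 48 h compound exposure of Expi293F cells stably expressing human ACE2; normalized to cells-only wells and media-only wells.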
# [7] = Confirmatory qHTS to identify inhibitors of SARS-CoV-2 cell entry (AID 1645844); also: potency is read from the fitted curve at half-maximal effect; nearly all actives have a fitted effect of over 45% in size
# How it was run: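 Luminescence entry read-out after 48 h: spike-pseudotyped MLV particles (Wuhan-Hu-1, 19-aa C-terminal truncation) added to compound-pretreated (1 h) HEK293-ACE2 cells; Data were normalised to bald PP and spike PP wells.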
# [8] = VSVG counterscreen qHTS to identify inhibitors of SARS-CoV-2 cell entry (AID 1645847); also: nearly all actives have a fitted effect of over 65% in size; also: potency is read from the fitted curve at half-maximal effect
# How it was run: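 Luminescence read after 48 h infection at 37 C with VSV-G-pseudotyped MLV particles, following 1 h compound exposure of Expi293F cells stably expressing human ACE2; scaled between bald particle and VSV-G particle wells.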
# [9] = Primary qHTS to identify inhibitors of SARS-CoV-2 cell entry (AID 1645846); settings: SARS-CoV-2 pseudovirus cell entry assay, luminescence; activity change, negative = inhibition: at 57.1 µM (top of the series) unless noted; also: nearly all actives have a fitted effect of over 45% in size; also: potency is read from the fitted curve at half-maximal effect
# How it was run: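 Entry measured by luciferase signal 48 h after adding SARS-CoV-2-S pseudotyped MLV particles to HEK293-ACE2 cells preincubated 1 h with compounds. Normalisation: bald particles and spike particles.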
# [10] = Primary qHTS for inhibitors of MERS-S pseudo-typed particle cell entry (AID 1479149); settings: outcome: dose series up to 57.1 µM unless noted; also: nearly all actives have a fitted effect of over 60% in size
# [11] = NCATS anti-infectives library activity on the primary C. elegans qHTS viability assay (AID 1745855)
# How it was run: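 Titration-based screen in worms: eggs hatched overnight in M9, L1 larvae fed TOP10 capsules in S medium with compound, incubated 21 °C for 7 days; fluorescent objects gated by size and intensity at days 0, 3 and 7.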
# [12] = target: Glutathione peroxidase 1 (Homo sapiens) (UniProt P07203); assay: Primary qHTS Assay for Inhibitors of Recombinant Selenoprotein Glutathione Peroxidase 1 (GPX1) (AID 1845191; active = well fitted curve in the direction sought with a large enough effect; an effect the other way counts as inactive or inconclusive; also: nearly all actives have a fitted effect of over 65% in size)
# How it was run: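 NADPH consumption tracked by fluorescence at 340/450 nm between t=0 and t=15 min, room temperature. Final mix: 10 nM GPX1, 100 nM glutathione reductase, 1 mM GSH, 0.5 mM NADPH, 0.5 mM cumene hydroperoxide, 0.01% BSA; 30 min compound–enzyme preincubation.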
# [13] = target: Phospholipid hydroperoxide glutathione peroxidase GPX4 (Homo sapiens) (UniProt P36969); assay: Primary qHTS Assay for Inhibitors of Recombinant Selenoprotein Glutathione Peroxidase 4 (GPX4) (AID 1845192; active = well fitted curve in the direction sought with a large enough effect; an effect the other way counts as inactive or inconclusive; also: nearly all actives have a fitted effect of over 65% in size)
# How it was run: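 NADPH consumption followed by fluorescence at 340/450 nm, t=0 and after 15 min at room temperature. Reaction started with cumene hydroperoxide (0.5 mM final) after 30 min compound–GPX4 preincubation; final 200 nM GPX4, 100 nM GR, 1 mM GSH, 0.5 mM NADPH.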
# [14] = target: Peroxisome proliferator-activated receptor delta (Homo sapiens) (UniProt Q03181); assay: qHTS assay for small molecule agonists of peroxisome proliferator-activated receptor delta signaling (AID 588534)
# How it was run: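 Titration series tested in agonist mode on beta-lactamase reporter cells; 18 hrs at 37 C after a 5 hr pre-incubation. Readout: CCF4 fluorescence, 2 hrs RT. Hill equation gives EC50 and maximal response.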
# [15] = target: Alpha-galactosidase (Coffea arabica) (UniProt Q42656); assay: Counterscreen for Glucocerebrosidase Inhibitors: qHTS Assay for Coffee Bean alpha-Galactosidase at pH 5.9 (AID 998; active = well fitted curve in the direction sought with a large enough effect; an effect the other way counts as inactive or inconclusive)
# How it was run: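 Fluorogenic 4-MU substrate hydrolysis, 80 uM substrate and 2 nM coffee bean alpha-galactosidase, pH 5.9 citrate buffer, 20 min at room temperature, then NaOH/glycine stop. Titration 0.7 nM–77 uM, normalized to no-enzyme and enzyme controls, AC50 via Hill equation.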
# [16] = Inducers of the Endoplasmic Reticulum Stress Response (ERSR) in human glioma: Validation (AID 504836; active = well fitted curve in the direction sought with a large enough effect; an effect the other way counts as inactive or inconclusive)
# How it was run: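 ERSR induction read as luciferase luminescence (Bright-Glo, 10 min at room temperature) in stably transfected human U87-MG glioma cells exposed to compounds for 16 h, using GRP78 as sensor.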
# Chain of Nuclear receptor subfamily 1 group I member 3 (Homo sapiens) (Q14994 whole entry, looked up): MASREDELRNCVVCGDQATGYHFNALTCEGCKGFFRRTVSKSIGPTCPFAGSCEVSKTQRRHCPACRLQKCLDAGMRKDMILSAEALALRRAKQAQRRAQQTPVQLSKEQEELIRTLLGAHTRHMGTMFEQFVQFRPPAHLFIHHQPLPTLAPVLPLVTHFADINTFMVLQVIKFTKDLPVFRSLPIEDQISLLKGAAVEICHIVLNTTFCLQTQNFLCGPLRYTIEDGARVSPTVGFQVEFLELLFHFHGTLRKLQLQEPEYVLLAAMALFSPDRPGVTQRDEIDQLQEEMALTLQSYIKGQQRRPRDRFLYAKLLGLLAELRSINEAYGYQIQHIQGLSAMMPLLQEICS
# Chain of Peroxisome proliferator-activated receptor delta (Homo sapiens) (Q03181 whole entry, looked up): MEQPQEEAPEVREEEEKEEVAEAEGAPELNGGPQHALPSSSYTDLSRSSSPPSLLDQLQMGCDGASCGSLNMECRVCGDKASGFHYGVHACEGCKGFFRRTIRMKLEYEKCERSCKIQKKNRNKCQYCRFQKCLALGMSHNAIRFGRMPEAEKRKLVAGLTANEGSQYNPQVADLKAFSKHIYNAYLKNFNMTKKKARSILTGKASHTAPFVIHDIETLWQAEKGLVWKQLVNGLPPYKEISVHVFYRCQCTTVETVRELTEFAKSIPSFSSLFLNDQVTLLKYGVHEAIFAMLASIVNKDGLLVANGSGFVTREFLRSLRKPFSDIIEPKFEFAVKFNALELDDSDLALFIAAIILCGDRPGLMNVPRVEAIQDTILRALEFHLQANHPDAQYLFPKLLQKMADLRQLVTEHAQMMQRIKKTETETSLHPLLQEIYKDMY
# Chain of Alpha-galactosidase (Coffea arabica) (Q42656 whole entry, looked up): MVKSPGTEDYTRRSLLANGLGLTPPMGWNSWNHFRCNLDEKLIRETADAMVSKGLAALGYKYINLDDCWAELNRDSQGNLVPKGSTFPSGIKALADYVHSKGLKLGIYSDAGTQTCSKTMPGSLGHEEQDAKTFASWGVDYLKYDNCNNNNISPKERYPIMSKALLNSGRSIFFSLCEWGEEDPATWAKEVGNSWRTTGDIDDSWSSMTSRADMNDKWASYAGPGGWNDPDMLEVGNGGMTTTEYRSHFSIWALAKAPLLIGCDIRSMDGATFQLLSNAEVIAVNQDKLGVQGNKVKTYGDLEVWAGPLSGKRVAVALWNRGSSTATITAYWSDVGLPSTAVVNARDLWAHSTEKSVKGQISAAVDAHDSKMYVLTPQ
# Chain of Glutathione peroxidase 1 (Homo sapiens) (P07203 whole entry, looked up): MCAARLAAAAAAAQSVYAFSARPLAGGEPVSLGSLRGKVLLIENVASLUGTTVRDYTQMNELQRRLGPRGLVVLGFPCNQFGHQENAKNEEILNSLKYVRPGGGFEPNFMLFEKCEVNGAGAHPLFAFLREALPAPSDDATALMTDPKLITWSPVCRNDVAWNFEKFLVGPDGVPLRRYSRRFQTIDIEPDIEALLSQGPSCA
# Chain of Phospholipid hydroperoxide glutathione peroxidase GPX4 (Homo sapiens) (P36969 whole entry, looked up): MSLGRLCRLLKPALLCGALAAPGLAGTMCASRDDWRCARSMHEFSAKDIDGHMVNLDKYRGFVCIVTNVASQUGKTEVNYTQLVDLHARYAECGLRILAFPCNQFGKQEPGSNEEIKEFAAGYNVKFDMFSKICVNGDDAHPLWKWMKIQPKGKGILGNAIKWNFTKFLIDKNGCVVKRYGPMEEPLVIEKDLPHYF
compound,measurement,setting,value
C=C1CC[C@H](O)CC1=C/C=C1\CCC[C@]2(C)[C@@H]([C@H](C)/C=C/[C@H](C)C(C)C)CC[C@@H]12,Potency,[1],inactive
same,Potency,[2],inactive
same,Potency,[3],inactive
same,Potency,[4],inactive
same,Potency,[5],inactive
C=C1/C(=C/C=C2\CCC[C@]3(C)[C@@H]([C@H](C)CCCC(O)(C(F)(F)F)C(F)(F)F)CC[C@@H]23)C[C@@H](O)C[C@@H]1O,Potency,[1],inactive
same,Potency,[2],inactive
same,Potency,[3],inactive
CC1(C)C(/C=C/C=C/C=C/C=C2/N(CCCCS(=O)(=O)O)c3ccc4ccccc4c3C2(C)C)=[N+](CCCCS(=O)(=O)[O-])c2ccc3ccccc3c21,Potency,[1],inactive
same,Potency,[2],inactive
same,Potency,[3],inactive
same,Potency,[6],inactive
C[C@H]1C[C@H]2[C@H]3CCC4=CC(=O)C=C[C@]4(C)[C@@]3(F)[C@@H](O)C[C@]2(C)[C@@]1(OC(=O)c1ccccc1)C(=O)CO,Potency,[1],inactive
same,Potency,[2],inactive
same,Potency,[3],inactive
Nc1nc(Cl)nc2c1ncn2C1CC(O)C(CO)O1 (configuration not stated),Potency,[1],11.2 µM (active)
same,Potency,[2],inactive
same,Potency,[3],inactive
same,Potency,[7],19.2 µM (active)
same,Potency,[6],inactive
same,Potency,[8],19.2 µM (active)
Nc1nc(-n2cc(C(=O)O)c(=O)c3cc(F)c(N4CC(O)C4)c(Cl)c32)c(F)cc1F,Potency,[1],inactive
same,Potency,[2],inactive
same,Potency,[3],inactive
same,Potency,[6],inactive
Cc1c(OCC(F)(F)F)ccnc1C[S@@](=O)c1nc2ccccc2[nH]1,Potency,[1],inactive
same,Potency,[2],inactive
same,Potency,[3],inactive
C=C1C/C(=C\C=C2/CCC[C@]3(C)[C@@H]([C@H](C)/C=C/C(C)C(C)C)CC[C@@H]23)[C@@H](O)C[C@@H]1O (some centres not stated),Potency,[1],inactive
same,Potency,[2],inactive
same,Potency,[3],inactive
CN1C(CC(=O)c2ccccc2)CCCC1CC(O)c1ccccc1 (configuration not stated),Potency,[1],inactive
same,Potency,[2],inactive
same,Potency,[3],inactive
same,Potency,[6],inactive
same,Potency,[8],3.83 µM (active)
CC[C@H]1OC(=O)[C@H](C)[C@@H](O[C@H]2C[C@@](C)(OC)[C@@H](O)[C@H](C)O2)[C@H](C)[C@@H](O[C@@H]2O[C@H](C)C[C@H](N(C)C)[C@H]2O)[C@](C)(OC)C[C@@H](C)C(=O)[C@H](C)[C@@H](O)[C@]1(C)O,Potency,[1],inactive
same,Potency,[2],inactive
same,Potency,[3],inactive
same,Potency,[6],inactive
same,"activity change, negative = inhibition",[9],-13%
CC(C)OC(=O)[C@H](C)N[P@](=O)(CO[C@H](C)Cn1cnc2c(N)ncnc21)Oc1ccccc1,Potency,[1],0.891 µM (active)
same,Potency,[10],inactive
same,Potency,[3],inactive
same,Potency,[7],0.0108 µM (active)
same,Potency,[6],inactive
same,"activity change, negative = inhibition",[9],-96.1%
same,Potency,[11],inactive
same,Potency,[12],inactive
same,Potency,[13],inactive
CC[C@H]1OC(=O)[C@H](C)[C@@H](O[C@H]2C[C@@](C)(OC)[C@@H](O)[C@H](C)O2)[C@H](C)[C@@H](O[C@@H]2O[C@H](C)C[C@H](N(C)C)[C@H]2O)[C@](C)(O)C[C@@H](C)CN(C)[C@H](C)[C@@H](O)[C@]1(C)O,outcome,[14],inactive
same,Potency,[1],inactive
same,Potency,[2],inactive
same,Potency,[3],inactive
same,Potency,[7],24.1 µM (active)
same,Potency,[6],inactive
same,Potency,[9],12.6 µM (active)
same,Potency,[8],inactive
C=C1CC[C@H](O)CC1=C/C=C1\CCC[C@]2(C)[C@@H]([C@H](C)CCCC(C)(C)O)CC[C@@H]12,Potency,[1],inactive
same,Potency,[2],inactive
same,Potency,[3],inactive
same,Potency,[6],inactive
C=C[C@@H]1C[C@]1(NC(=O)[C@@H]1C[C@@H](Oc2ncc(OC)c3ccc(Cl)cc23)CN1C(=O)[C@@H](NC(=O)OC(C)(C)C)C(C)(C)C)C(=O)NS(=O)(=O)C1CC1,Potency,[1],inactive
same,Potency,[2],inactive
same,Potency,[3],inactive
same,Potency,[8],10.8 µM (active)
C=C1/C(=C\C=C2/CCC[C@]3(C)[C@@H]([C@H](C)CCCC(C)(C)O)CC[C@@H]23)C[C@@H](O)C[C@@H]1O,Potency,[1],inactive
same,Potency,[2],inactive
same,Potency,[3],inactive
same,Potency,[6],inactive
C=C[C@]1(C)C[C@@H](OC(=O)CSCCN(CC)CC)[C@]2(C)[C@H](C)CC[C@]3(CCC(=O)[C@H]32)[C@@H](C)[C@@H]1O,Potency,[1],20 µM (active)
same,Potency,[2],inactive
same,Potency,[3],inactive
same,Potency,[7],3.04 µM (active)
same,Potency,[6],inactive
same,Potency,[8],15.2 µM (active)
Cc1cc(N)c2ccccc2[n+]1CCCCCCCCCC[n+]1c(C)cc(N)c2ccccc21,outcome,[15],inactive
same,outcome,[16],inactive
same,"activity change, negative = inhibition",[1],-2.83% [at 11.4 µM] (inactive)
same,"activity change, negative = cytotoxicity",[2],1.39% [at 11.4 µM] (inactive)
same,"activity change, negative = cytotoxicity",[3],-0.518% [at 11.4 µM] (inactive)
same,"activity change, negative = cytotoxicity",[6],-25.1% [at 11.3 µM] (inactive)
COc1ccc(C=CC(=O)O)cc1,Potency,[1],inactive
same,Potency,[2],inactive
same,Potency,[3],inactive
same,Potency,[6],inactive
same,"activity change, negative = inhibition",[9],-10.2%
